Consider 95 compounds from PubChem BioAssay AID2417 (National Center for Advancing Translational Sciences (NCATS), 2010).

About 4,300 (3.1%) of roughly 140,000 compounds were called active. About 21% were inconclusive and are not listed. This excerpt belongs to a sample that is enriched for actives. Values without a mark were called inactive.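 How the source made its calls: active means readout at or below -70, meaning at least 70% loss of cells showing the perinucleolar compartment, a nuclear body marking cancer cells; inconclusive means readout between -30 and a set limit; inactive means the rest.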

The nature of this experiment: High Content Assay for Compounds that inhibit the Assembly of the Perinucleolar Compartment.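 Further: plate controls were DMSO wells for no effect and camptothecin positive control wells for full effect.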 The conditions noted are these: PC3M PTB-GFP, PNC prevalence imaging, 16 h; at 10 µM; active compounds read low. The gist of the method:
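Read-out is percentage of cells bearing a perinucleolar compartment, from automated 20x imaging of fixed, Hoechst-stained PC3M PTB-GFP cells. Cells were seeded 4 h, then exposed 16 h to compound (23 nl of library stock) in duplicate plates.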
As for `O=C(NCc1cccs1)C(=O)NCC1OCCCN1S(=O)(=O)c1ccc(F)cc1` (stereo not given), the activity change (PNC), negative = inhibition is 17.8%. In the case of `COc1ccccc1C(=O)N1CC2(C)CC1CC(C)(C)C2` (stereo not given), the activity change (PNC), negative = inhibition was -20.8%. For the compound `Cc1ccc(Cn2c(NC(=O)c3ccco3)nc3ccccc32)cc1`, the activity change (PNC), negative = inhibition is 2.65%. The result for `COc1ccc(OC)c(-c2c(=O)n(OCc3ccccc3Br)c3ccccc3[n+]2[O-])c1` reads -113% (active). The result for `COc1ccc(C(=O)O/N=C(\N)Cc2ccc(Cl)cc2Cl)cc1OC` reads -26.7%. `Cc1ccc(C)c(NC(=O)CSc2nc3c(oc4ccccc43)c(=O)n2-c2ccccc2)c1`: the activity change (PNC), negative = inhibition is -5.79%.

Turning to `COc1cc(C)nc(N2CCCC(C(=O)NCC(C)C)C2)n1` (stereo not given), the activity change (PNC), negative = inhibition was -100% (active). The result for `O=C(COC(=O)c1cc(=O)[nH]c2ccccc12)Nc1nc(-c2cccc(Br)c2)cs1` reads 21.6%.

Take `CC(=O)N1c2ccccc2N(Cc2ccc([N+](=O)[O-])cc2)C(=O)C1(C)C`: the activity change (PNC), negative = inhibition is 13.5%. The figure for `CCC1(C(=O)c2ccccc2)C(c2cccc([N+](=O)[O-])c2)C1(C(=O)OC)C(=O)OC` (stereo not given) is -9.15%; for `O=C(CCN1C(=O)c2ccccc2C1=O)NNC(=O)c1ccc(Cl)cc1Cl` it is 53%. The figure for `Cc1nc2ccccc2c(=O)n1CCCn1ccnc1` is -81.9% (active); for `O=C(CN1CCN(c2ccc(F)cc2)CC1)Nc1cccc(C(F)(F)F)c1` it is -19.9%. The result for `COc1ccccc1C1SCCN1C(=O)c1ccc([N+](=O)[O-])cc1` (stereo not given) reads 15%; that for `O=C(COc1ccc(Cl)cc1)Nc1ccccc1CO`, -92.3% (active).

Take `O=C(Cc1ccccc1)NNS(=O)(=O)c1ccc([N+](=O)[O-])cc1`: the activity change (PNC), negative = inhibition was 3.03%. Consider `Cc1ccc(NC(=O)CCC(=O)N/N=C/c2ccco2)c(C)c1`, for which the activity change (PNC), negative = inhibition was -23.4%.

With `COc1ccc(Nc2ncc(C(=O)N3CCN(c4ccccc4OC)CC3)c3ccccc23)cc1`, the activity change (PNC), negative = inhibition is 37.3%.

For `CC(C)C[C@H](NC(=O)Nc1cccc(C(F)(F)F)c1)C(=O)O`, the activity change (PNC), negative = inhibition is -100% (active).

Take `CCCc1[nH]nc2c1C(C1CC=CCC1)C(C#N)=C(N)O2` (stereo not given): the activity change (PNC), negative = inhibition was 26.7%. With `COc1ccc(CCNC(=O)CCCCn2c(=O)[nH]c3ccccc3c2=O)cc1OC`, the activity change (PNC), negative = inhibition was -14.6%. The figure for `O=C(Nc1nnc(SCc2ccc(Cl)cc2Cl)s1)C1COc2ccccc2O1` (stereo not given) is 43%; for `O=C(Nc1nc(-c2ccc3c(c2)OCO3)cs1)c1ccncc1` it is -83.5% (active). The figure for `O=C(Nc1ccc([N+](=O)[O-])cc1)C1(c2ccccc2)CCOCC1` is 5.8%. Take `Cc1ccc2c(c1)C1CN(C)CCC1N2C(=O)c1ccccc1NS(=O)(=O)c1ccc(F)cc1C` (stereo not given): the activity change (PNC), negative = inhibition was -99.6% (active). In the case of `CN(C)/C(=N\OC(=O)c1ccccc1)c1nonc1N`, the activity change (PNC), negative = inhibition is 6.05%. The figure for `COCCNC(=O)C(c1ccc(C)o1)N(Cc1ccccc1)C(=O)Cn1nnc2ccccc21` (stereo not given) is -83.4% (active); for `Cc1ccc(S(=O)(=O)NC(C)C(=O)Nc2ccccc2C(=O)N2CCCC2)cc1` (stereo not given) it is 12.1%. With `c1ccc(-c2nnc(SCc3nc4ccccc4[nH]3)o2)cc1`, the activity change (PNC), negative = inhibition was 25.5%. For `COc1ccc(NC(=S)NCC2CCN(c3ccc(OC)cc3)C2)cc1` (stereo not given), the activity change (PNC), negative = inhibition is -116% (active).

Take `COc1ccccc1N1CCN(C(=O)c2ccc(S(=O)(=O)N3CCCCC3)cc2)CC1`: the activity change (PNC), negative = inhibition was 48.1%. Regarding `COc1ccc(/C(C)=N/Nc2cc(C(F)(F)F)ccc2Cl)c(OC)c1`, the activity change (PNC), negative = inhibition is -13.2%. As to `CCC(C)(C)NC(=O)C(c1cccn1C)N(Cc1ccc(C)cc1)C(=O)Cn1nnc2ccccc21` (stereo not given), the activity change (PNC), negative = inhibition was 27.9%. As to `CN(CC(=O)Nc1ccc(S(=O)(=O)N2CCCC2)cc1)Cc1ccc(Cl)c(Cl)c1`, the activity change (PNC), negative = inhibition was 14.3%. With `Cc1nc(NCc2ccccc2)c(C(N)=O)c2c1COC(C)(C)C2`, the activity change (PNC), negative = inhibition was -122% (active). The result for `CCOC(=O)c1[nH]c2c(c1-c1ccccc1)C(=O)CC(c1ccc(Cl)cc1)C2` (stereo not given) reads 35.7%; that for `COc1ccc(-c2ccc(Nc3ccc(S(=O)(=O)N4CCCC4)cc3)nn2)cc1OC`, 7.04%.

Regarding `CCc1ccc(NC2Nc3cc(C)nn3S2)cc1` (stereo not given), the activity change (PNC), negative = inhibition is 66.7%.

For the compound `COCCCN(C(=O)Cn1ncc2c(=O)oc3ccc(C)cc3c21)C(C)c1ccncc1` (stereo not given), the activity change (PNC), negative = inhibition was 3.72%.

Regarding `CC1Cc2ccccc2N1C(=O)Cn1cnc2ccccc2c1=O` (stereo not given), the activity change (PNC), negative = inhibition was -80.4% (active).

Take `CO/N=C(\N)c1ccc([N+](=O)[O-])cc1`: the activity change (PNC), negative = inhibition was 28.8%. The figure for `Cc1cc(OCCN2CCCC2)cc(C(C)C)c1` is 0%; for `CCCCCNC(=O)c1cccnc1SCC(=O)Nc1ccccc1OC` it is -119% (active); for `CC1(C)C2CC=C(/C=N/NC(=O)c3ccc(Cl)cc3)C1C2` (stereo not given) it is 14.2%. The result for `COc1ccc(C(C(=O)NC2CCCCC2)N(C(=O)Cc2c[nH]c3ccccc23)c2ccccc2)cc1OC` (stereo not given) reads 32.6%; that for `Cc1ccn(CC(=O)N2N=C(C(F)F)CC2(O)C(F)F)n1` (stereo not given), 3.67%; that for `COc1ccc(/C(N)=N/OC(=O)Cc2ccccc2)cc1`, 17.5%.

In the case of `O=C(/C=C/c1ccc(Cl)cc1)N1CCN(c2ccccc2[N+](=O)[O-])CC1`, the activity change (PNC), negative = inhibition was -91.4% (active). The figure for `CCOC1CCCCC1NS(=O)(=O)c1ccc(Cl)cc1` (stereo not given) is 21.4%; for `CC(=O)c1ccc(NC(=S)NC(=O)CC(C)C)cc1` it is 18.7%. The result for `O=C(NCCNc1ccc([N+](=O)[O-])cc1)c1cccc2c(Br)cccc12` reads -86.3% (active). The result for `CC1CN(C(=O)c2ccccc2NS(=O)(=O)c2cccc([N+](=O)[O-])c2)CC(C)O1` (stereo not given) reads 25.2%; that for `COc1ccc(-c2cc(C(=O)NC(Cc3c[nH]c4ccccc34)C(=O)O)c(C)o2)cc1OC` (stereo not given), 41%.

In the case of `CCC(CC)NC(=O)/C=C/c1cccc([N+](=O)[O-])c1`, the activity change (PNC), negative = inhibition was -18.8%. The result for `O=C(CCCOc1ccccc1)Nc1cccc(C(=O)O)c1` reads 11.1%.

Turning to `CN(C)S(=O)(=O)c1cc(NC(=O)CN2C(=O)NC3(CCCc4ccccc43)C2=O)ccc1Cl` (stereo not given), the activity change (PNC), negative = inhibition is 71.5%. The figure for `CC(=O)c1ccc(NC(=O)Nc2ccc([N+](=O)[O-])cc2C)cc1` is -13%; for `CCCCc1cc2c(s1)CCCC/C2=N/O` it is 0.0645%.

Regarding `Fc1ccc(N2N=C(c3cccs3)CC2c2ccco2)c(F)c1` (stereo not given), the activity change (PNC), negative = inhibition is 17.8%. The result for `CC(C)CCNC(=O)c1cccnc1Sc1ccccc1` reads 23.2%; that for `CNS(=O)(=O)c1ccc(N2CCCC2=O)c([N+](=O)[O-])c1`, -24.4%. Take `Cc1cccc(OP(=O)(Nc2c(C)n(C)n(-c3ccccc3)c2=O)Oc2cccc(C)c2)c1`: the activity change (PNC), negative = inhibition was -6.43%. As for `Cn1c(=O)cc(OCCCC(=O)N2CCN(Cc3ccc4c(c3)OCO4)CC2)c2ccccc21`, the activity change (PNC), negative = inhibition was 19.5%. As for `O=C(NCCN1CCOCC1)[C@H](Cc1ccccc1)N1C(=O)c2ccccc2C1=O`, the activity change (PNC), negative = inhibition was -13.4%.

For `Cc1noc(COc2ccccc2OCc2onc(C)c2Cl)c1Cl`, the activity change (PNC), negative = inhibition was -100% (active). The result for `Cc1nc2ccccc2cc1OCc1ccc(F)cc1` reads 41.2%; that for `COc1ccc(C(=O)Nc2ccc3c(c2)OCO3)cc1OC`, 5.14%; that for `COc1ccc(CCNC(=O)c2ccco2)cc1`, 24.7%. Consider `CS(=O)(=O)N(CC(=O)N1CCN(Cc2ccc3c(c2)OCO3)CC1)c1ccc2c(c1)OCO2`, for which the activity change (PNC), negative = inhibition is -4.43%.

For `CCCCN=C1N/C(=C\c2ccco2)C(=O)N1c1ccccc1`, the activity change (PNC), negative = inhibition is -16.5%. With `Cc1ccc(OCc2nnc(NC(=O)OCC(C)C)s2)cc1`, the activity change (PNC), negative = inhibition was 26.9%. The figure for `CCOC(=O)c1ccc(N/C(=N/S(=O)(=O)c2ccccc2)c2ccccc2)cc1` is 3.77%; for `COc1ccccc1N(C(=O)Cn1nnc2ccccc21)C(C(=O)NCc1ccco1)c1ccc(C)o1` (stereo not given) it is 20.9%; for `OCCNCCOc1ccc(Cl)c(Cl)c1` it is 32.5%. On to `Cc1cc(N2CCOCC2)nc(-c2ccc(Br)cc2)n1`, for which the activity change (PNC), negative = inhibition is -19.2%. The figure for `CC1(C)C(=O)Nc2ccccc2N1C(=O)COC(=O)Cn1cnc2ccccc2c1=O` is -28.4%; for `CCCOC(=O)c1ccc(N2C(=O)c3ccccc3C2=O)cc1` it is -21.8%.

As to `Cc1cnc(NC(=O)CSc2nnc(-c3ccc(Cl)cc3Cl)n2N)s1`, the activity change (PNC), negative = inhibition was -100% (active). The figure for `CCCCCCCCCOC1OC(CO)C(O)C(O)C1NC(C)=O` (stereo not given) is -8.39%. Turning to `O=[N+]([O-])c1ccccc1SNc1ccccn1`, the activity change (PNC), negative = inhibition is -0.121%. Regarding `O=C(NC(=S)Nc1ccc2oc(=O)ccc2c1)c1ccc(-c2cccc(Cl)c2Cl)o1`, the activity change (PNC), negative = inhibition is -8.36%. The result for `C=CCOc1ccc(/C=N/n2cncn2)cc1OC` reads 5.24%; that for `Cc1nc(NCCN)c(C#N)c2c1COC(C)(C)C2`, 32.5%; that for `COC(=O)C1=C(C(=O)OC)C2(OC1c1ccc(Br)cc1)C(=O)c1ccccc1C2=O` (stereo not given), -100% (active). The result for `CCCOc1ccc(NC(=O)C2OC3OC(C)(C)OC3C3OC(C)(C)OC23)cc1` (stereo not given) reads 10.2%; that for `Cc1ccccc1Nc1nc(N)nc(CSc2ccccc2)n1`, -3.06%. The figure for `COC(=O)c1ccc(Cc2ccccc2)o1` is 13.6%; for `CN(C)S(=O)(=O)c1ccc(N2CCCC2=O)c([N+](=O)[O-])c1` it is 43.2%.

On to `COc1cc(OC)cc(-c2nc3ccccc3c(=O)n2NC(=O)c2cccnc2Cl)c1`, for which the activity change (PNC), negative = inhibition was -30%. The figure for `CCOC(=O)c1c(C)[nH]c2c1-c1ccccc1C(=O)C2=O` is -124% (active). The figure for `NS(=O)(=O)c1ccc(NC(=O)COC(=O)C2(c3ccc(F)cc3)CCCC2)cc1` is 50%. The figure for `N#CC1=C(SCc2ccccc2)NC(=O)C(C#N)C12CCCC2` (stereo not given) is 9.75%.

As to `CC1=C[C@H]2Cc3cc(C)cc(C)c3S(=O)(=O)[C@@H]2C=C1`, the activity change (PNC), negative = inhibition is 28.1%.

With `CCCSC(=S)NC1CCS(=O)(=O)C1` (stereo not given), the activity change (PNC), negative = inhibition is -6.42%. In the case of `Cc1cc2oc(C(=O)Nc3c(C)n(C)n(-c4ccccc4)c3=O)c(C)c2cc1Cl`, the activity change (PNC), negative = inhibition is 2.22%.
